The full ranking holds about 8,300 sequences; the median of “log2 fold change of degron read counts, EGFP-low vs EGFP+ sorted cells (limma voom), compound-induced degradation” is about -1.1, and the highest 2% start at about 3.2. The sample as a whole holds a higher share of the highest values than the screen did.
T1: CRBN, Q96SW2
T1 chain: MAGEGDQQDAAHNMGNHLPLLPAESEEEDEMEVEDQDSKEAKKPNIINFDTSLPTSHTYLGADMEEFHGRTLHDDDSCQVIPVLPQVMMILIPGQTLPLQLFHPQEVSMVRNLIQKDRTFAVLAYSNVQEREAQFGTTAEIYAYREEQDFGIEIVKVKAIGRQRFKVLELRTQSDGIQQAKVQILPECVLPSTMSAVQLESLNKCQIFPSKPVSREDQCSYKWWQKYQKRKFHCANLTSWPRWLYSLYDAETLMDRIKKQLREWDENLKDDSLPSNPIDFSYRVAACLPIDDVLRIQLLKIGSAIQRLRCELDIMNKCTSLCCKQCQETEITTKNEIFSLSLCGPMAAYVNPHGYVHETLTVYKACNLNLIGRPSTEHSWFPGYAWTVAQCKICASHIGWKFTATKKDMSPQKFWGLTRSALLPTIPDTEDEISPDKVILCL

B1: 46F_47F_49N_50V_52G_53A_54S_55F_67L_, Q9UKT9 (peptide)
chain: FFCNVCGASFTQKGNLLRHIKL
B2: 46F_47W_49N_50V_52G_53A_54T_55F_67L_, Q9UKT9 (peptide)
chain: FWCNVCGATFTQKGNLLRHIKL
B3: 46F_47V_49E_50I_52G_53H_54W_55F_67L_, Q9UKT9 (peptide)
chain: FVCEICGHWFTQKGNLLRHIKL
B4: 46F_47C_49N_50V_52G_53A_54I_55F_67L_, Q9UKT9 (peptide)
chain: FCCNVCGAIFTQKGNLLRHIKL
B5: 46F_47R_49D_50V_52G_53A_54K_55F_67L_, Q9UKT9 (peptide)
chain: FRCDVCGAKFTQKGNLLRHIKL
B6: 46F_47F_49E_50I_52G_53H_54Q_55F_67L_, Q9UKT9 (peptide)
chain: FFCEICGHQFTQKGNLLRHIKL
B7: 46F_47C_49P_50V_52G_53A_54Y_55F_67L_, Q9UKT9 (peptide)
chain: FCCPVCGAYFTQKGNLLRHIKL
B8: 46L_47F_49E_50I_52G_53F_54S_55C_67L_, Q9UKT9 (peptide)
chain: LFCEICGFSCTQKGNLLRHIKL
B9: 46L_47M_49E_50I_52G_53F_54S_55C_67L_, Q9UKT9 (peptide)
chain: LMCEICGFSCTQKGNLLRHIKL
B10: 46L_47Y_49E_50I_52G_53F_54S_55C_67L_, Q9UKT9 (peptide)
chain: LYCEICGFSCTQKGNLLRHIKL
B11: 46L_47I_49E_50I_52G_53F_54S_55C_67L_, Q9UKT9 (peptide)
chain: LICEICGFSCTQKGNLLRHIKL
B12: 46L_47K_49E_50I_52G_53F_54S_55C_67L_, Q9UKT9 (peptide)
chain: LKCEICGFSCTQKGNLLRHIKL
B13: 46L_47C_49E_50I_52G_53F_54S_55C_67L_, Q9UKT9 (peptide)
chain: LCCEICGFSCTQKGNLLRHIKL
B14: 46L_47T_49E_50I_52G_53F_54S_55C_67L_, Q9UKT9 (peptide)
chain: LTCEICGFSCTQKGNLLRHIKL

Molecular target: T1, CRBN, Q96SW2
Assay: log2 fold change of degron read counts, EGFP-low vs EGFP+ sorted cells (limma voom), compound-induced degradation; higher = more compound-induced degradation of the degron-EGFP fusion; degrons are variants of IKZF1/3 zinc finger 2; compound dose not given here
Details: Jurkat, 18 h
[1] = compound: compound 19 (5-tert-butyl-thalidomide)
[2] = compound: compound 22 (5-morpholino-thalidomide)
[3] = compound: compound 33 (diphenyl IMiD analogue)
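Also: pooled lentiviral library of zinc finger degron-EGFP fusions in mCherry-positive Jurkat cells, FACS-sorted after compound exposure, with degron abundance counted by next-generation sequencing.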

Sequence | log2 fold change of degron read counts [1] | log2 fold change of degron read counts [2] | log2 fold change of degron read counts [3] | log2 fold change of degron read counts (compound: thalidomide)
B1 | 0.714 | 1.8 | 0.537 | -0.573
B2 | -0.873 | 1.95 | 0.03 | -1.73
B3 | -4.05 | -5.4 | -3.27 | -3.37
B4 | -0.872 | -0.605 | 1.29 | -0.21
B5 | -1.66 | -1.94 | -0.967 | -0.732
B6 | -2.47 | -1.41 | -2.03 | -3.11
B7 | 0.773 | 0.428 | 1.38 | 0.899
B8 | 3.66 | 3.51 | 2.53 | 2.79
B9 | 1.25 | 2.14 | 2.59 | 2.36
B10 | 3.63 | 3.7 | 3.1 | 2.45
B11 | 1.33 | 3.02 | 2.39 | 3.24
B12 | 1.07 | -1.26 | -1.41 | 0.762
B13 | 2.55 | 2.37 | 1.93 | 2.56
B14 | 2.45 | 3.22 | 2.39 | 3.2
